Test results published in article PMC7826789 (International Journal of Molecular Sciences, 2021).

Assays:
Settings in all cases: Compound Concentration (nM):1000
AMPK-alpha1 = tested on: T1, AMPK-alpha1
T1 construct: gene PRKAA1

AMPK-alpha2 = tested on: T2, AMPK-alpha2
T2 construct: gene PRKAA2

ANKK1 = tested on: ANKK1
ARK5 = tested on: T3, ARK5
T3 construct: gene NUAK1

ASK1 = tested on: T4, ASK1
T4 construct: gene MAP3K5

ASK2 = tested on: T5, ASK2
T5 construct: gene MAP3K6

AURKA = tested on: AURKA
AURKB = tested on: AURKB
AURKC = tested on: AURKC
AXL = tested on: AXL
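Note: KINOMEscan scanMAX binding as percent activity remaining versus control; lower means stronger binding.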

Structure (SMILES) | Percent Control (AMPK-alpha1) [%] | Percent Control (AMPK-alpha2) [%] | Percent Control (ANKK1) [%] | Percent Control (ARK5) [%] | Percent Control (ASK1) [%] | Percent Control (ASK2) [%] | Percent Control (AURKA) [%] | Percent Control (AURKB) [%] | Percent Control (AURKC) [%] | Percent Control (AXL) [%]
COc1cc(C)c(N(C)C(=O)CN(C)C)cc1Nc1nc(Nc2cccc(F)c2C(N)=O)c2cc[nH]c2n1 [GSK2219385] | 100 | 100 | 94 | 86 | 100 | 70 | 85 | 93 | 90 | 76
CN1CCN(C(=O)c2ccc(NC(=O)Nc3ccc(N(C)c4ccnc(Nc5ccc(CS(C)(=O)=O)cc5)n4)cc3)cc2)CC1.Cl [GW830263A] | 82 | 87 | 28 | 78 | 100 | 67 | 0 | 0.4 | 0.2 | 9.7
COc1cc2ncnc(Nc3ccc4c(cnn4Cc4ccccc4)c3)c2cc1OC.Cl [GW282449A] | 100 | 100 | 88 | 100 | 100 | 74 | 100 | 100 | 87 | 89
COc1ccccc1-c1cc(/C=C2\C(=O)Nc3ncc(Br)cc32)cc(Br)c1O [GW442130X] | 100 | 94 | 100 | 100 | 98 | 100 | 25 | 48 | 80 | 92
Cl.O=C(Nc1ccc(Oc2ccc3[nH]c(NC(=O)c4ccccc4)nc3c2)cc1)Nc1cc(C(F)(F)F)ccc1F [GW709042A] | 56 | 100 | 95 | 100 | 100 | 80 | 82 | 61 | 37 | 0
COc1cccc(-c2c[nH]c3c(N/N=C/c4ccncc4)ncnc23)c1 [GW814408X] | 100 | 85 | 100 | 100 | 100 | 100 | 82 | 75 | 48 | 71
COc1cccc(-n2ncc3c(N/N=C/c4ccncc4)ncnc32)c1 [GW784752X] | 100 | 86 | 79 | 96 | 100 | 62 | 69 | 89 | 94 | 100
CCS(=O)(=O)c1ccc(OC)c(Nc2ncc(-c3cccc(F)c3)o2)c1 [GW621970X] | 100 | 91 | 100 | 100 | 100 | 75 | 100 | 89 | 100 | 97
Cc1cc(O)cc(C)c1/C=C/c1cncc(C(N)=O)c1 [GW435821X] | 100 | 83 | 85 | 100 | 100 | 79 | 85 | 100 | 100 | 100
CCc1ccc(Oc2nccc(-c3c(-c4ccc(F)cc4)ncn3C3CCNCC3)n2)cc1 [SB-242719] | 100 | 99 | 83 | 100 | 84 | 66 | 81 | 100 | 98 | 100
O=C(Nc1n[nH]c2nc(-c3ccc(O)cc3)c(Br)cc12)C1CC1 [SB-725317] | 100 | 100 | 100 | 100 | 100 | 100 | 100 | 91 | 59 | 100
Cl.O=C(O[C@H]1CN[C@H](C#Cc2cc3ncnc(Nc4ccc5c(cnn5Cc5ccccc5)c4)c3s2)C1)N1CCOCC1 [GSK200398A] | 100 | 92 | 100 | 91 | 100 | 88 | 71 | 84 | 100 | 100
NS(=O)(=O)c1ccc(N/N=C2\C(=O)Nc3ccc(C(=O)NCCc4c[nH]cn4)cc32)cc1 [GW300660X] | 100 | 100 | 59 | 80 | 100 | 65 | 72 | 55 | 99 | 100
Cl.O=S1CCN(Cc2ccc(-c3ccc4ncnc(Nc5ccc(OCc6ccccc6)c(F)c5)c4c3)o2)CC1 [GW576924A] | 100 | 100 | 88 | 100 | 100 | 69 | 100 | 100 | 100 | 100
COc1cc2ncn(-c3cc(O[C@H](C)c4ccccc4Cl)c(C(N)=O)s3)c2cc1OC [GSK237701A] | 54 | 100 | 100 | 29 | 100 | 97 | 87 | 38 | 74 | 50
C/C(Nc1ccc(S(N)(=O)=O)cc1)=C1/C(=O)Nc2ccccc21 [GW335962X] | 78 | 87 | 50 | 100 | 100 | 69 | 66 | 16 | 71 | 73
NS(=O)(=O)c1ccc(Nc2ncc(-c3ccccc3)o2)cc1 [GW572399X] | 100 | 95 | 82 | 100 | 100 | 77 | 100 | 43 | 100 | 100
COc1cc(/C=N/Nc2ncnc3[nH]ncc23)ccc1O [GW578748X] | 79 | 54 | 21 | 100 | 100 | 75 | 41 | 56 | 58 | 65
COc1ccc2c(-c3ccnc(Nc4cccc(OC(F)(F)F)c4)n3)cnn2n1 [GW810372X] | 100 | 100 | 89 | 100 | 100 | 78 | 100 | 100 | 57 | 87
CC1=C(C(=O)Nc2ccc3[nH]ncc3c2)C(c2ccc3ccccc3c2)CC(=O)N1 (stereo not shown) [GSK270822A] | 76 | 81 | 100 | 81 | 98 | 84 | 39 | 49 | 62 | 91

Structure (SMILES) | Percent Control (AMPK-alpha1) [%] | Percent Control (AMPK-alpha2) [%] | Percent Control (ANKK1) [%] | Percent Control (ARK5) [%] | Percent Control (ASK1) [%] | Percent Control (ASK2) [%] | Percent Control (AURKA) [%] | Percent Control (AURKB) [%] | Percent Control (AURKC) [%] | Percent Control (AXL) [%]
COc1ccc2cc(-c3c(-c4ccncc4)nc(-c4ccc(S(C)(=O)=O)cc4C)n3C)ccc2c1 [SB-633825] | 53 | 90 | 100 | 100 | 83 | 74 | 87 | 66 | 85 | 88
O=C1Nc2ccc(C(=O)c3ccco3)cc2C1=Cc1cc(Cl)c(O)c(Cl)c1 [GW406108X] | 90 | 94 | 9.2 | 100 | 100 | 72 | 35 | 22 | 58 | 100
COC(=O)Nc1nc2ccc(Oc3ccc(NC(=O)Nc4cc(C(F)(F)F)ccc4F)cc3)cc2s1.Cl [GW693917A] | 69 | 82 | 85 | 100 | 100 | 64 | 71 | 13 | 50 | 6
CC1=C(C(=O)Nc2ccc3[nH]ncc3c2)C(c2ccc(Cl)c(Cl)c2)CC(=O)N1 (stereo not shown) [GSK299115A] | 67 | 97 | 100 | 85 | 98 | 82 | 45 | 60 | 56 | 100
NS(=O)(=O)c1ccc(N/N=C2\C(=O)Nc3ccc(Cl)cc32)cc1 [GW280670X] | 100 | 88 | 97 | 100 | 100 | 91 | 91 | 100 | 100 | 100
NS(=O)(=O)c1ccc(N/N=C2\C(=O)Nc3ccc(-c4cnco4)cc32)cc1 [GW276655] | 95 | 100 | 65 | 100 | 100 | 85 | 70 | 66 | 65 | 100
CCS(=O)(=O)c1ccc(OC)c(Nc2ncc(-c3cccc(OC)c3)o2)c1 [GW580509X] | 100 | 100 | 95 | 100 | 100 | 85 | 88 | 83 | 100 | 95
CN(C)CCNC(=O)Nc1ccc(N(C)c2ccnc(Nc3ccc(CS(C)(=O)=O)cc3)n2)cc1.Cl [GW830900A] | 87 | 74 | 88 | 48 | 100 | 80 | 8.8 | 4.4 | 4.5 | 58
Cl.c1ccc(Cc2nc3ccc(Nc4ncnc5ccccc45)cc3[nH]2)cc1 [GR269666A] | 100 | 100 | 94 | 100 | 100 | 77 | 100 | 100 | 100 | 100
Nc1ncnc2occ(-c3ccc(NC(=O)Nc4cc(C(F)(F)F)ccc4F)cc3)c12 [GW770249X] | 100 | 86 | 32 | 100 | 100 | 80 | 66 | 5.7 | 35 | 0
C[C@@H](Oc1cc(-n2cnc3ccc(OC4CCN(C)CC4)cc32)sc1C(N)=O)c1ccccc1Cl [GSK579289A] | 45 | 100 | 63 | 19 | 99 | 66 | 76 | 94 | 65 | 67
COc1ccc2[nH]c3c4[nH]c5ccc(OC)cc5c4c4c(c3c2c1)C(=O)NC4=O [GW296115X] | 44 | 54 | 71 | 25 | 83 | 86 | 57 | 16 | 17 | 30
CC(C)COC(=O)c1ccc2c(c1)/C(=C/Nc1ccc(S(N)(=O)=O)cc1)C(=O)N2 [GW416981X] | 100 | 92 | 44 | 97 | 100 | 85 | 66 | 65 | 35 | 100
COc1cc(N2CCN(C(C)C)CC2)ccc1Nc1nc(Nc2ccc(F)cc2C(=O)NC[C@@H](O)CO)c2cc[nH]c2n1 [GSK1392956A] | 100 | 100 | 92 | 67 | 100 | 73 | 95 | 91 | 90 | 46
COc1cc(C=NNc2ncnc3c2cnn3-c2ccccc2)ccc1O [GW513184X] | 100 | 100 | 48 | 84 | 100 | 100 | 33 | 96 | 59 | 60
CCn1c(-c2nonc2N)nc2c(C#CC(C)(C)O)nc(OCCNC)cc21.Cl [GSK949675] | 100 | 100 | 100 | 100 | 95 | 100 | 90 | 100 | 100 | 100
COc1ccc(COc2ccc(Cc3cnc(N)nc3N)cc2OC)cc1 [GW632580X] | 89 | 99 | 81 | 100 | 80 | 85 | 76 | 100 | 100 | 100
CN(C)c1cc2c(Nc3ccc4c(cnn4Cc4ccccc4)c3)ncnc2cn1 [GW282974X] | 90 | 100 | 100 | 100 | 100 | 73 | 74 | 100 | 92 | 98
NS(=O)(=O)c1ccc(N/N=C2\C(=O)Nc3ccc(C(=O)NCc4ccncc4)cc32)cc1 [GW300657X] | 78 | 83 | 27 | 86 | 100 | 70 | 57 | 59 | 76 | 95
Cl.O=C(Nc1ccc(Oc2ccc3[nH]c(NC(=O)c4ccco4)nc3c2)cc1)Nc1cc(C(F)(F)F)ccc1F [GW683134A] | 67 | 82 | 100 | 100 | 100 | 93 | 98 | 13 | 56 | 0
